Our source for the Potency and outcome values is PubChem BioAssay (Tox21).

Records with an inconclusive call do not appear. Calls of active or inactive are those of the source. Unless noted, calls follow the shape of the dose curve; as a rule, active = well fitted curve in the direction sought with a large enough effect in the repeat runs; inconclusive = weak or mixed curves; inactive = no such curve, though single readings can be large; an effect the other way counts as inactive or inconclusive.

Experiment [1] in a line: qHTS assay to identify small molecule antagonists of the glucocorticoid receptor (GR) signaling pathway - cell viability counter screen (AID 720693). Also: nearly all actives have a fitted effect of over 55% in size. On the technique in general: In qHTS, concentration-response curves come from the screen itself.
Experiment [2] can be described thus: qHTS assay for identifying genotoxic compounds that show differential cytotoxicity against isogenic chicken DT40 cell lines with known DNA damage response pathways - Rev3 mutant cell line (AID 743014). Also: nearly all actives have a fitted effect of over 55% in size. Also: potency is read from the fitted curve at half-maximal effect.
A short description of experiment [3]: qHTS assay for identifying genotoxic compounds that show differential cytotoxicity against isogenic chicken DT40 cell lines with known DNA damage response pathways - Rad54/Ku70 mutant cell line (AID 743015). Also: nearly all actives have a fitted effect of over 60% in size. Also: potency is read from the fitted curve at half-maximal effect.
Experiment [4] is described as follows: qHTS assay to identify small molecule antagonists of the androgen receptor (AR) signaling pathway - cell viability counter screen (AID 743033; also: nearly all actives have a fitted effect of over 45% in size; also: potency is read from the fitted curve at half-maximal effect).
Experiment [5] is described as follows: qHTS assay to identify small molecule antagonists of the androgen receptor (AR) signaling pathway using the MDA cell line - cell viability counter screen (AID 743041; also: nearly all actives have a fitted effect of over 45% in size). In outline: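 Cytotoxicity counter screen: MDA-kb2 AR-luc cells, compound + R1881, 16 h, 37C, 0% CO2; CellTiter-Fluor added at 15.5 h, fluorescence read after 30 min.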
Experiment [6] can be described thus: qHTS assay to identify small molecule antagonists of the thyroid receptor (TR) signaling pathway - cell viability counter screen (AID 743064). Also: nearly all actives have a fitted effect of over 50% in size. Also: potency is read from the fitted curve at half-maximal effect. In outline: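 GH3.TRE-Luc cells, 4 h pre-plating; cpd + T3 1 nM final; 37 °C 23.5 h; CellTiter-Fluor 30 min; fluorescence read.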
The nature of experiment [7]: qHTS assay for identifying genotoxic compounds that show differential cytotoxicity against isogenic chicken DT40 cell lines with known DNA damage response pathways - wild type cell line (AID 743012). Also: nearly all actives have a fitted effect of over 60% in size. Also: potency is read from the fitted curve at half-maximal effect. The method, boiled down:
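Viability of DNA repair-proficient chicken DT40 cells was assessed by CellTiter-Glo luminescence following 40 h compound exposure at 37 C/5% CO2.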

In experiment [8] the target is Androgen receptor (Homo sapiens) (UniProt P10275). The experiment can be described thus: qHTS assay to identify small molecule agonists of the androgen receptor (AR) signaling pathway (AID 743036; active = well fitted activation curve with a large enough effect in the signal ratio in the repeat runs, with a control signal flat, not every such curve was filed as active; the % refers to the signal ratio). The method, boiled down: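 AR-bla HEK293 cells, 2,000/well; 4 h preincubation 37C/5% CO2; compound (DMSO) 16 h at 37C; LiveBLAzer B/G FRET substrate 2 h RT; fluorescence intensity read-out.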
Androgen receptor (Homo sapiens), sequence (P10275 whole entry, looked up): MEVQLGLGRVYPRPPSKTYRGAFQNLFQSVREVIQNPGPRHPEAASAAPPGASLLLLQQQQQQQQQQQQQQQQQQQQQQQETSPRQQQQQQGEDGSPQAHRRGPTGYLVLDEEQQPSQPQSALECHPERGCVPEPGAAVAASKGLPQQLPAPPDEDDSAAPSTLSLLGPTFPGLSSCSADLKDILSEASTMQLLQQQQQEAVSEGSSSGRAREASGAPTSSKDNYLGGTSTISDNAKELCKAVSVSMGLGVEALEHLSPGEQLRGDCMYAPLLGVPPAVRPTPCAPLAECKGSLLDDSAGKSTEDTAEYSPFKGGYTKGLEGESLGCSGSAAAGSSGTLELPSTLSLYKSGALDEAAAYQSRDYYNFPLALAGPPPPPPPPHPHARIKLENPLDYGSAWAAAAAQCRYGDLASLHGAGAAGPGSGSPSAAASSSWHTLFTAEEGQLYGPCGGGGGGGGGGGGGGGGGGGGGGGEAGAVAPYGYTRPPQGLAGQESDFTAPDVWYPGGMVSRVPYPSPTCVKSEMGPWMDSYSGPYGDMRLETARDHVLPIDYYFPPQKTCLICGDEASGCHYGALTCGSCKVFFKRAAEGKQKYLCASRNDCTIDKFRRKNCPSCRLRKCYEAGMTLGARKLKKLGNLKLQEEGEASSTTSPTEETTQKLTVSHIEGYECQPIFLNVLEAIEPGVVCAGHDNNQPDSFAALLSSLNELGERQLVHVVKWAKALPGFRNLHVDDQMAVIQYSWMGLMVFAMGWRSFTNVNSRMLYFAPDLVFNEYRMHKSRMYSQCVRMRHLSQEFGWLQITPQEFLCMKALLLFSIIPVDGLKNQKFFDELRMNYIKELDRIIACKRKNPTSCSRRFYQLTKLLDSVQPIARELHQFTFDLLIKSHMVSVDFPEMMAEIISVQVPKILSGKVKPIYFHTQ

The target is the same in experiment [9]. The experiment can be described thus: qHTS assay to identify small molecule agonists of the androgen receptor (AR) signaling pathway using the MDA cell line (AID 743040; also: nearly all actives have a fitted effect of over 20% in size). In outline: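 Luciferase read-out, ONE-Glo, 30 min RT. Cells: MDA-kb2 AR-luc, MMTV promoter with AR and GR response elements. Compound exposure 16 h, 37C, 0% CO2, after 5 h pre-incubation. qHTS agonist mode.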

Experiment [10] has the same target. The experiment can be described thus: qHTS assay to identify small molecule antagonists of the androgen receptor (AR) signaling pathway using the MDA cell line (AID 743042; also: nearly all actives have a fitted effect of over 55% in size). The method, boiled down:
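MDA-kb2 breast carcinoma cells carrying MMTV-luciferase (AR/GR responsive) were co-treated with compounds and the agonist R1881 for 16 h at 37C. Inhibition read as ONE-Glo luminescence; CellTiter-Fluor fluorescence measured in parallel for cytotoxicity.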

As for `C(=C\c1ccccc1)/c1ccccc1`, the Potency entry in [1], in experiment [2], in [3], in experiment [4], in experiment [5] and in experiment [6] was “inactive” in each case.
In the case of `Cc1cccc(N(C)C(=S)Oc2ccc3c(c2)CCC3)c1`, the Potency entry in experiment [1] and in [6] was “inactive” in each case.
Take `O=C(/C=C/c1ccccc1)OCCc1ccccc1`: the Potency result in [7], in [2], in experiment [3], in experiment [4], in [5] and in [10] was “inactive” throughout. For the same compound, in [6], the Potency entry is “inactive”. Moreover, the call in experiment [8] and in experiment [9] was inactive.
`CCCC(=O)C(=O)O`: the Potency result in experiment [7], in experiment [2], in experiment [3], in experiment [4], in [5] and in experiment [6] was “inactive” in each case.
In the case of `O=C=Nc1cccc(C(F)(F)F)c1`, the Potency result in [1], in experiment [5] and in [10] was “inactive” throughout. Besides, the result in experiment [8] and in [9] was inactive. The Potency in experiment [6] was 60.7 µM (active).
Turning to `COc1ccccc1NC(=O)c1cc2ccccc2cc1O`, the Potency in experiment [7] was 43.3 µM (active); in [2] it was 48.6 µM (active); in [3], 30.6 µM (active); in [4], 13.8 µM (active). Further, the result in experiment [8] and in experiment [9] was inactive. In addition, the Potency result in experiment [5] and in [6] was “inactive” each time.
Regarding `CC(=O)N/N=C/c1ccc([N+](=O)[O-])o1`, the Potency in [7] is 11.9 µM (active); in experiment [2], 10.6 µM (active); in [3], 18.8 µM (active); in experiment [6], 18.8 µM (active). Also, the Potency result in experiment [4] and in [5] was “inactive” in each case.
Turning to `CCCCCCCCOc1ccc(C(=O)O)cc1`, the Potency result in experiment [7], in experiment [2], in [3], in experiment [4], in experiment [5] and in experiment [6] was “inactive” each time.
Consider `CC(C)C(O)(c1ccc(OC(F)(F)F)cc1)c1cncnc1` (stereo not given), for which the values for the Potency in experiment [7], in experiment [2] and in experiment [3] were 48.4 µM (active), 27.2 µM (active) and 48.4 µM (active), respectively. The Potency entry in experiment [4], in experiment [5] and in experiment [6] was “inactive” each time.
Consider `CCCCCCCCCCCCCCN(CCO)CCO`, for which the Potency in experiment [7] was 2.43 µM (active); in [2], 1.09 µM (active); in [3], 2.43 µM (active); in experiment [4], 43.6 µM (active); in [6], 19.3 µM (active). In experiment [5], the Potency entry is “inactive”.
`NC1[C@H]2CN(c3nc4c(cc3F)c(=O)c(C(=O)O)cn4-c3ccc(F)cc3F)C[C@@H]12` (stereo not given in full): the Potency is 4.73 µM (active) in [7], 6.68 µM (active) in [2], 7.5 µM (active) in [3] and 26.6 µM (active) in experiment [6]. The Potency entry in experiment [4], in experiment [5] and in experiment [10] was “inactive” throughout. Moreover, in [9], the compound was classed as inactive.
With `C[C@]12CC[C@@H]3c4ccc(O)cc4CC[C@H]3[C@@H]1CC[C@@H]2OC(=O)CCC1CCCC1`, the Potency in [7] is 11.9 µM (active); in experiment [2], 24.3 µM (active); in experiment [3], 11.9 µM (active). Also, the Potency entry in experiment [4] and in experiment [5] was “inactive” each time.
Turning to `O=c1cc(-c2ccccc2)oc2cc(O)cc(O)c12`, the Potency in [7] was 54.5 µM (active); in [2], 48.6 µM (active); in experiment [3] it was 24.3 µM (active); in experiment [6], 54.5 µM (active). In addition, the Potency entry in experiment [4], in experiment [5] and in [10] was “inactive” throughout. The result in [9] was inactive.
With `Cc1cc(O)ccc1O`, the Potency result in experiment [7], in experiment [2], in experiment [3], in experiment [4] and in experiment [5] was “inactive” each time.
`CC(=O)NC1(c2cccc(F)c2)CCN(CC[C@@]2(c3ccc(Cl)c(Cl)c3)CN(c3ccccc3)C(=O)CO2)CC1`: the Potency in [7] is 43.4 µM (active); in experiment [2], 54.6 µM (active); in [3], 48.7 µM (active); in [4], 39 µM (active); in experiment [6], 7.72 µM (active). Further, in [5], the Potency result is “inactive”.
For `COC(=O)CCS`, the Potency entry in [7], in experiment [2], in experiment [3], in experiment [4], in experiment [5] and in experiment [6] was “inactive” each time.
`CN(C(=O)CN(CCO)CC(=O)N(C)C(C)(C)Cc1ccccc1)C(C)(C)Cc1ccccc1`: the Potency entry in experiment [1] and in experiment [5] was “inactive” each time.
With `O=C(O)CCC(=O)C(=O)O`, the Potency entry in [7], in experiment [2], in [3], in [4], in experiment [5] and in experiment [6] was “inactive” in each case.
As for `O=C1NCCN1CCO`, the Potency result in [7], in experiment [2], in [3], in experiment [4], in experiment [5] and in [6] was “inactive” throughout.
With `CC1(CN2CCC(n3c(=O)[nH]c4ccccc43)CC2)OCc2ccccc2-n2cccc21` (stereo not given), the Potency was 21.1 µM (active) in experiment [7], 29.8 µM (active) in [2], 21.1 µM (active) in [3] and 29.8 µM (active) in experiment [6]. Also, the Potency result in experiment [4] was “inactive”.
As to `CN1CCCN=C1COC(=O)C(O)(c1ccccc1)C1CCCCC1` (stereo not given), the Potency entry in experiment [1] and in [5] was “inactive” in each case.
With `O=C(Cn1ccnc1[N+](=O)[O-])NCCO`, the Potency result in [7], in [2], in [3], in experiment [4], in experiment [5] and in experiment [10] was “inactive” each time. For the same compound, in experiment [6], the Potency entry was “inactive”. Further, the result in experiment [8] and in [9] was inactive.
For `CCC=CC#N`, the Potency entry in experiment [7], in experiment [2], in [3], in [4], in experiment [5] and in experiment [6] was “inactive” each time.
